Laboratory results reported in PubChem BioAssay.
A number with no mark means an inactive call. How the calls were made is not given here.

Test system: Aerobactin synthetase IucA (Klebsiella pneumoniae hvKP1)
Assay: IucA enzyme inhibition, primary screen, biochemical, Spectrum library (AID 1346200);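 further: 100% = wells without compound and 0% = wells lacking enzyme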
Conditions: malachite green pyrophosphate, A620, at 8 µM, active compounds read low

| SMILES | activity remaining [%] |
| --- | --- |
| CCOC(=O)[C@H](CCc1ccccc1)N[C@@H](C)C(=O)N1Cc2ccccc2C[C@H]1C(=O)O | 95.9 |
| NC(Cc1ccc(F)cc1)C(=O)O (stereo not given) | 124 |
| N=c1ccn2c(n1)O[C@@H]1[C@@H](O)[C@H](CO)O[C@@H]12 | 97.5 |
| CC(=O)[C@@]1(O)CCC2C3CCC4=CC(=O)CC[C@]4(C)C3CC[C@@]21C (stereo not given in full) | 72.4 |
| CC1CCc2cc(F)cc3c(=O)c(C(=O)O)cn1c23 (stereo not given) | 119 |
| C[C@]12CCC3c4ccc(O)cc4CCC3C1CCC2=O (stereo not given in full) | 103 |
| Cc1cc(=O)oc2cc(O)c(O)cc12 | 118 |
| CCCc1c(OCCCCc2nn[nH]n2)ccc(C(C)=O)c1O | 112 |
| CCCC(=O)Nc1ccc(OCC(O)CNC(C)C)c(C(C)=O)c1 (stereo not given) | 120 |
| CO[C@H]1/C=C/O[C@@]2(C)Oc3c(C)c(O)c4c(O)c(c(C=NN5CCN(C)CC5)c(O)c4c3C2=O)NC(=O)/C(C)=C\C=C\C(C)[C@H](O)[C@@H](C)[C@@H](O)[C@@H](C)[C@@H](OC(C)=O)[C@@H]1C (stereo not given in full) | 98.4 |
| CCN(CC)C(=O)c1cccc(C)c1 | 112 |
| CCCCCc1c2c(cc(O)c1C(=O)O)OC(=O)c1c(cc(OC)cc1C(=O)CCCC)O2 | 121 |
| C=CCCCCCCCCC(=O)O | 111 |
| COC(=O)C1=CO[C@@H](O[C@@H]2O[C@H](CO)[C@@H](O)[C@H](O)[C@H]2O)[C@@H]2[C@@H](C)[C@@H](O)C[C@H]12 | 101 |
| CC1(C)S[C@@H]2[C@H](NC(=O)[C@H](C(=O)O)c3cccs3)C(=O)N2[C@H]1C(=O)O | 102 |
| CN(C)CCc1c[nH]c2ccc(C[C@H]3COC(=O)N3)cc12 | 112 |
| C[C@]12CC[C@H](O)CC1=CCC1C2CC[C@]2(C)C(=O)CCC12 (stereo not given in full) | 103 |
| CC(=O)Oc1ccc2c(c1)CCC1C2CC[C@]2(C)C(=O)CCC12 (stereo not given in full) | 99.1 |
| Cc1onc(-c2c(Cl)cccc2Cl)c1C(=O)N[C@@H]1C(=O)N2[C@@H]1SC(C)(C)[C@@H]2C(=O)O | 121 |
| OC(CCN1CCCC1)(c1ccccc1)C1CCCCC1 (stereo not given) | 99.4 |

| SMILES | activity remaining [%] |
| --- | --- |
| CCC(=O)O[C@H]1[C@H](O[C@@H]2[C@@H](C)[C@H](O[C@H]3C[C@@](C)(OC)[C@@H](O)[C@H](C)O3)[C@@H](C)C(=O)O[C@H](CC)[C@@](C)(O)[C@H](O)[C@@H](C)C(=O)[C@H](C)C[C@@]2(C)O)O[C@H](C)C[C@@H]1N(C)C | 121 |
| C=CCCCCCCCCCCCC(O)CC(O)CO (stereo not given) | 76.1 |
| Cc1c(C(N)=O)cc([N+](=O)[O-])cc1[N+](=O)[O-] | 106 |
| COc1cccc(OC)c1C(=O)N[C@@H]1C(=O)N2[C@@H]1SC(C)(C)[C@@H]2C(=O)O | 85.9 |
| C/C1=C\CCC(=O)C2CC(C)(C)C2CC1 (stereo not given) | 105 |
| CC(=O)O[C@]1(C(C)=O)CCC2C3C=C(Cl)C4=CC(=O)CC[C@]4(C)C3CC[C@@]21C (stereo not given in full) | 130 |
| COC(=O)C1=CO[C@@H](C)[C@@H]2CN3CC[C@@]4(C(=O)Nc5ccccc54)[C@H]3CC12 (stereo not given in full) | 101 |
| CC(C)=CCC1=C(O)c2ccccc2C(=O)C1=O | 119 |
| Cc1cc(C(C)(C)C)c(O)c(C(C)(C)C)c1 | 110 |
| COc1ccc2cc1Oc1ccc(cc1)C[C@H]1c3cc(c(OC)cc3CCN1C)Oc1c(OC)c(OC)cc3c1[C@H](C2)N(C)CC3 | 108 |
| CC(=O)[C@H]1CCC2C3CC=C4C[C@@H](OC(=O)CCC(=O)O)CC[C@]4(C)C3CC[C@@]21C (stereo not given in full) | 117 |
| C=C1CCC2C(CC2(C)C)C(=C)CC/C1=N/O (stereo not given) | 105 |
| c1ccc(CN(CC2=NCCN2)c2ccccc2)cc1 | 120 |
| CC1=C(C/C=C(\C)CCC[C@H](C)CCC[C@H](C)CCCC(C)C)C(=O)c2ccccc2C1=O | 114 |
| CC[C@H]1OC(=O)[C@H](C)[C@@H](O[C@H]2C[C@@](C)(OC)[C@@H](O)[C@H](C)O2)[C@H](C)[C@@H](O[C@@H]2O[C@H](C)C[C@H](N(C)C)[C@H]2O)[C@](C)(OC)C[C@@H](C)C(=O)[C@H](C)[C@@H](O)[C@]1(C)O | 119 |
| CC(C)=CCc1c(O)cc2oc(C)cc(=O)c2c1O | 118 |
| OC[C@H]1O[C@@H](Oc2ccc(O)cc2)[C@H](O)[C@@H](O)[C@@H]1O | 115 |
| CC(=O)OCC(=O)[C@@]1(O)[C@H](OC(C)=O)CC2C3CCC4=CC(=O)C=C[C@]4(C)[C@@]3(F)[C@@H](O)C[C@@]21C (stereo not given in full) | 120 |
| CCc1ccc(CCOc2ccc(CC3SC(=O)NC3=O)cc2)nc1 (stereo not given) | 120 |
| COc1cc([C@@H]2c3cc4c(cc3[C@H](O)[C@H]3COC(=O)[C@@H]23)OCO4)cc(OC)c1OC | 82.7 |
